Results from the supplement of paper PMC8728848.
This is one part of a sample in which the strongest signals are shown more often than they occur.

Legend:
Test in all cases: glycan array binding signal (z-score within array); higher = stronger binding
Settings in all cases: glycan notation: IUPAC condensed, linker removed
[1] = target: Fuc(a1-2)Gal(b1-4)GlcNAc
Outline: (§1)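 Glycan array data were curated from 3228 arrays in the Consortium for Functional Glycomics database and kept only where the protein sequence was available. Glycan names were converted to IUPAC-condensed notation, and columns mapping to the same glycan were averaged. The binding signal is a within-array Z-score, averaged across arrays of the same protein sequence at different concentrations or buffers and across linkers. Negative Z-scores can be read as non-binding.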

[2] = target: Fuc(a1-2)[Gal(a1-3)]Gal
Outline: as §1

[3] = target: Fuc(b1-3)GlcNAc
Outline: as §1

[4] = target: Gal(a1-3)[Gal(a1-4)]Gal(b1-4)GlcNAc
Outline: as §1

[5] = target: Gal(b1-3)[Neu5Ac(a2-6)]GalNAc
Outline: as §1

[6] = target: Gal(b1-4)GlcNAc(b1-3)Gal(b1-4)GlcNAc
Outline: as §1

[7] = target: GlcNAc(b1-3)Gal
Outline: as §1

[8] = target: GlcNAc(b1-3)Gal(b1-4)Glc
Outline: as §1

[9] = target: GlcNAc(b1-3)[GlcNAc(b1-6)]Gal(b1-4)GlcNAc
Outline: as §1

[10] = target: GlcNAc(b1-3)[GlcNAc(b1-6)]GalNAc
Outline: as §1

[11] = target: GlcNAc(b1-4)[GlcNAc(b1-6)]GalNAc
Outline: as §1

[12] = target: Neu5Ac(a2-3)Gal(b1-3)GalNAc(b1-3)Gal(a1-4)Gal(b1-4)Glc
Outline: as §1

[13] = target: Neu5Ac(a2-3)Gal(b1-3)GalNAc(b1-3)Gal(b1-4)GlcNAc
Outline: as §1

[14] = target: Neu5Ac(a2-3)Gal(b1-4)GlcNAc
Outline: as §1

[15] = target: Neu5Ac(a2-3)GalNAc
Outline: as §1

B1: F17dG (Escherichia coli), Q47199 (protein)
chain: MTNFYKVFLAVFILVCCNISQAAVSFIGSTENDVGPSPGSYSRTHAMDNLPFVYNTGNNIGYQNANVWRISKGFCVGLDGKVDLPVVGSLDGQSIYGLTEEVGLLIWMGDTNYSRGTAMSGNSWENVFSGWCVGANTASTQGLSVRVTPVILKRNSSARYSVQKTSIGSIRMRPYNGSSAGSVQTTVNFSLNPFTLNDTVTSCRLLTPSAVNVSLAAISAGQLPSSGDEVVAGTTSLKLQCDAGVTVWATLTDATTPSNRSDILTLTGASTATGVGLRIYKNTDSTPLKFGPDSPVKGNENQWQLSTGTETSPSVRLYVKYVNTGEGINPGTVNGISTFTFSYQ
[1]
  glycan array binding signal (z-score): -0.185
[2]
  glycan array binding signal (z-score): -0.276
[3]
  glycan array binding signal (z-score): -0.225
[4]
  glycan array binding signal (z-score): -0.399
[5]
  glycan array binding signal (z-score): -0.194
[6]
  glycan array binding signal (z-score): -0.287
[7]
  glycan array binding signal (z-score): 4.56
[8]
  glycan array binding signal (z-score): 5.88
[9]
  glycan array binding signal (z-score): 5.46
[10]
  glycan array binding signal (z-score): 6.17
[11]
  glycan array binding signal (z-score): -0.009
[12]
  glycan array binding signal (z-score): -0.399
[13]
  glycan array binding signal (z-score): -0.204
[14]
  glycan array binding signal (z-score): -0.354
[15]
  glycan array binding signal (z-score): -0.327
